High-throughput results from PubChem BioAssay.
DT40 TDP1 CPT = growth inhibition of DT40 Tdp1-/-;hTDP1 cells with camptothecin (screen for TDP1 inhibitors); chicken DT40 Tdp1-/-;hTDP1 cells + 20 nM CPT, ATP luminescence, 48 h; Potency, µM (top dose mostly 46.2 µM), for the others: top-dose activity change, negative = growth inhibition, hits mostly inhibitors; 12% of 420,000 active; AID 686979; further: potency means the concentration at half of the fitted maximal effect; nearly all actives have a fitted effect of over 55% in size
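Chicken DT40 Tdp1-/- cells stably complemented with human TDP1 were seeded at 400 cells/well in medium containing 20 nM camptothecin, exposed to pin-transferred compounds, and grown at 37 °C for at least 48 hr. Viability was read as ATP luminescence.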
HT1080 IDH1KD tx = HT-1080 IDH1 knockdown cell toxicity (counter line); AID 686971; HT-1080 IDH1 knockdown viability, ATP luminescence, 48 h; 2% of 360,000 active; Potency, µM (highest dose often 46.1 µM), inactives show top-dose activity, negative = toxicity, actives largely listed as cytotoxic;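 further: potency means the concentration at half of the fitted maximal effect; 0% = DMSO wells and -100% = cell-free medium wells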
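In this qHTS, HT-1080 cells depleted of IDH1 are exposed for 48 h at 37 °C to compound titrations. Toxicity is scored from CellTiter-Glo luminescence, with DMSO as full viability and medium alone as none.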
IL1B secr inh = inflammasome signaling inhibition, IL-1 beta readout; activity change, % at 57.5 µM; 4.7% of 360,000 active; THP-1 LPS/ATP IL-1B secretion, AlphaLISA, 16 h; hits give low values; in the data active means activity change below about -50%; inconclusive means mostly about -30% to -49%
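Secreted IL-1B measured by AlphaLISA bead assay after 16 h compound exposure of THP-1 cells; compounds (final up to 57.5 uM) added 1 h before LPS (250 ng/mL) and ATP (1.25 mM) stimulation; lower signal means less secretion.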
DT40 TDP1 no CPT = qHTS for Inhibitors of human tyrosyl-DNA phosphodiesterase 1 (TDP1): qHTS in cells in absence of CPT. DT40 Tdp1-/- hTDP1 cells, no CPT, ATP luminescence, 48 h. Potency, µM (highest dose often 46.2 µM), for the others: at the top dose activity change, negative = growth inhibition, most hits filed as inhibitors. 15% of 420,000 active. AID 686978, 2013; further: potency means the concentration at half of the fitted maximal effect; nearly all actives have a fitted effect of over 55% in size
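Luminescent ATP content (CellTiter-Glo) served as the growth readout. Knockout chicken DT40 cells expressing human TDP1 were exposed to compounds without camptothecin for a minimum 48 hr at 37 °C.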
HT1080NT lethal = kills 2HG-producing HT-1080-NT fibrosarcoma cells. AID 686970. Potency, µM (top dose mostly 46.1 µM), inactives show at the highest dose activity, negative = less viability, usual class: cytotoxic. HT-1080-NT fibrosarcoma viability, CellTiter-Glo ATP luminescence, 48 h. 1.6% of 360,000 active;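 further: NT is the 2HG producing partner of a matched IDH1 knockdown line; potency means the concentration at half of the fitted maximal effect; 0% = DMSO-treated cells and -100% = media-only wells without cells; nearly all actives have a fitted effect of over 55% in size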
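HT-1080-NT fibrosarcoma cells (2HG-overproducing), 750 cells/well in RPMI with 5% FBS, dosed after 2 h and incubated 48 h at 37C. CellTiter-Glo luminescence normalized to DMSO and no-cell wells; concentration-response curves fitted and classed.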
Starred values were filed as active, the others as inactive; u = inconclusive; x = no result shown; [ ] = dose if it differs, or a comment. Sampled rows, rich in hits. Any-hit rate of the full collection: about 19%. Unless noted, the call rests on the fitted dose curve; in most records, active means well fitted curve in the direction sought with a large enough effect; inconclusive means small, poorly fitted or top-dose-only effect, or another doubt; inactive means no such curve, though single readings can be large; an effect the other way counts as inactive or inconclusive. Unless noted, on the % scale 0 is the no-effect control and ±100 the full control effect.

SMILES	DT40 TDP1 CPT	HT1080 IDH1KD tx	IL1B secr inh	DT40 TDP1 no CPT	HT1080NT lethal
CO/N=C/c1ccc(Oc2ccc([N+](=O)[O-])cc2[N+](=O)[O-])c(OC)c1	u	u	-15	16µM*	u
COc1ccccc1NC(=O)CC(NC1CCCCC1)C(=O)O (stereo unspecified)	-6%	16%	0	2%	3%
CC1(C(=O)Nc2ccc3c(c2)OCCO3)CN(S(C)(=O)=O)CC(=O)N1CCCN1CCOCC1 (stereo unspecified)	2%	30%	25	3%	27%
CCCCn1nnnc1C(c1cc2ccccc2o1)N(Cc1ccccc1)Cc1ccccc1 (stereo unspecified)	u	6%	21	18µM*	-1%
COc1ccc(CCC(=O)NCCS(=O)(=O)N2CCN(c3ccccc3OC)CC2)cc1	21µM*	-2%	20	18µM*	5%
CS(=O)(=O)N(Cc1ccco1)CC(O)Cn1c2ccccc2c2ccccc21 (stereo unspecified)	-17%	-11%	-22	-24%	-3%
Cc1ccc(Cl)cc1N1CCN(C(=O)c2ccc(NC(=O)c3nsc4ccccc34)cc2)CC1	u	x	x	18µM*	x
O=C(COC(=O)c1ccccc1O)NCCC1=CCCCC1	-2%	0%	-28	18µM*	-2%
CC1(C)CC2CC(C)(CN2C(=O)COC(=O)c2ccc(Cl)cc2N)C1 (stereo unspecified)	-15%	1%	-14	23µM*	0%
CC(C)CCN1CCN(Cc2nc3c(s2)CCCC3)CC1CCO (stereo unspecified)	-19%	-4%	22	u	-1%
COc1ccccc1NC(=O)Nc1ccc(C(N)=O)cc1	-26%	6%	-22	u	9%
COC(=O)c1cc(CNC(=O)c2ccccc2OCc2c(C)noc2C)ccc1OC	-27%	9%	65	-4%	0%
C=CCN1C(=O)c2ccccc2Sc2ccc(C(=O)N3CCN(C)CC3)cc21	u	8%	12	u	-1%
O=C(NCc1ccco1)C1CCCN(c2nnc(-n3cccc3)s2)C1 (stereo unspecified)	-5%	u	-11	3%	2.6µM*
O=C(Nc1ccc(Cl)cc1C(F)(F)F)C(Sc1nnc(-c2cccs2)o1)c1ccccc1 (stereo unspecified)	u	10µM*	-12	21µM*	u
Cc1ccc(S(=O)(=O)C(C#N)c2nc3ccccc3nc2N2CCCC2)cc1 (stereo unspecified)	-29%	0%	7	u	-3%
CC(=O)CCc1ccc(OCC(O)CNC2CCCc3ccccc32)cc1 (stereo unspecified)	u	1%	-11	u	1%
CC1(C(=O)NCc2ccccc2)CSCC(=O)N1Cc1cccc(F)c1 (stereo unspecified)	2%	4%	8	u	1%
CCOC(=O)C1=C(C)N=c2s/c(=C/c3ccco3)c(=O)n2C1c1cccc(OC)c1 (stereo unspecified)	u	-5%	-24	23µM*	-11%
Cc1ccc(C)c(CSc2cn(CCNC(=O)c3cccs3)c3ccccc23)c1	u	x	x	23µM*	x
CN(C)CCCN(C(=O)c1cccs1)c1nc2cc3c(cc2s1)OCO3	-18%	2%	-10	u	-12%
COc1cc(-c2nc(CN3CCN(c4ncccn4)CC3)c(C)o2)ccc1F	6%	-17%	35	-6%	-6%
CC(C)CNC(=O)C1(C)CCCN1C(=O)c1c(Cl)cccc1Cl (stereo unspecified)	-7%	7%	9	-23%	18%
O=C(NCC1CCCO1)C1CCN(C(=O)c2ccc(Br)cc2)CC1 (stereo unspecified)	-16%	-5%	9	-3%	3%
COC(=O)c1ccccc1NC(=O)CCCn1c(=O)c2cccn2c2cccnc21	-19%	x	x	-21%	x
SMILES	DT40 TDP1 CPT	HT1080 IDH1KD tx	IL1B secr inh	DT40 TDP1 no CPT	HT1080NT lethal
Cc1cc(N2C(=O)C3C4c5ccccc5C(c5ccccc54)C3C2=O)no1 (stereo unspecified)	12µM*	3%	16	10µM*	8%
Cn1c(C=O)c(C#Cc2ccccc2)c2ccccc21	u	-26%	49	23µM*	5%
CC(=O)c1c(N2CCOCC2)nc(=S)n(-c2ccccc2)c1C	-6%	u	24	-5%	-3%
CCN(CC)CCn1c(-c2ccc(C)cc2)nc(=S)c2c1CC(C)(C)OC2	7%	-11%	20	-6%	-13%
CC(=O)N1CCCc2cc(S(=O)(=O)N3CCCC(C(=O)NC(C)C)C3)ccc21 (stereo unspecified)	-24%	x	x	u	x
c1ccc(C(c2ccccc2)N2CCCC3(CCNCC3)C2)cc1	9.2µM*	x	x	6.5µM*	x
Cc1c(O)ccc(C(=O)CN2CCN(c3ccc(F)cc3)CC2)c1O	u	-8%	23	16µM*	-1%
CC(O)C1CCC2C3CC[C@H]4CC(O)CCC4(C)C3CC3(OCCO3)C12C (stereo partly specified)	-29%	-6%[9.24 µM]	6	21µM*	-9%
CCc1ccc(-c2ccc(C(=O)C(F)(F)F)[nH]2)cc1	-16%	-5%	-22	-18%	-2%
CC1(Oc2ccccc2-c2ccn[nH]2)CCN(Cc2ccc(OC(F)(F)F)cc2)C1 (stereo unspecified)	u	u	-6	u	u
O=C(c1ccc(CS(=O)Cc2ccc(Cl)cc2)o1)N1CCN(c2cccc(Cl)c2)CC1 (stereo unspecified)	u	u	-83*	-28%	u
CCN[C@H]1CN(CCCOC)S(=O)(=O)c2sc(S(N)(=O)=O)cc21	5%	13%	10	10%	17%
O=c1c2cc(C(F)(F)F)ccc2sn1-c1ccccc1	5.2µM*	-5%	2	5.2µM*	-16%
CCOC(=O)c1c2c(n(-c3ccc(OC)cc3)c1C)C(=O)C(=O)c1ccccc1-2	3.3µM*	8.2µM*	-2	2.1µM*	15µM*
COc1ccc(C2CCCN2C(=S)Nc2cccc(Cl)c2)cc1OC (stereo unspecified)	-15%	-3%	-87*	u	0%
CCOc1nc(C)cc(C)c1S(=O)(=O)c1cccc(Cl)c1	-19%	3%	0	-13%	-3%
Oc1ccc(/C=N\Nc2cc(N3CCOCC3)nc(N3CCOCC3)n2)c(O)c1	21µM*	-13%	u	16µM*	-18%
CC(C)CCNC(=O)C1CCCN(S(=O)(=O)c2ccc3c(c2)CC(C)N3C(=O)C2CC2)C1 (stereo unspecified)	u	-11%	-55*	-27%	-5%
CCOC(=O)Oc1ccc2c(=O)c(Oc3cc(C)cc(C)c3)coc2c1	-21%	-27%	34	-18%	-7%
C#CCSc1nnc(CSc2nc3ccccc3s2)n1-c1ccccc1	u	-19%	u	18µM*	-7%
